High-throughput results from PubChem.
HEK293 cAMP ctrl: parental HEK293 cAMP activation (counter-screen). parental HEK293 CNG cAMP sensor, membrane potential fluorescence. Potency, µM (doses to about 57.1 µM), for the others: top-dose activation, usual class: activators. 2.5% of 73,000 active; also: % of control where 0% means no effect; nearly all actives have a fitted effect of over 55% in size
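Parental HEK 293 cells stably expressing a cAMP-gated CNG channel were loaded with membrane potential dye containing 100 uM RO 20-1724 for 60 min. Compound added for 30 min; depolarization read as fluorescence intensity at 590 nm.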
Caspase-7 inhib: allosteric or competitive inhibitors of human caspase-7 | Potency, µM (titrated, usually from 57.5 µM), inactives show top-dose activity change, negative = inhibition, actives largely listed as inhibitors | 0.02% of 75,000 active | recombinant caspase-7, Ac-DEVD-AFC fluorescence rate; active = well fitted inhibition curve with a large enough effect in the main read-out, with a control signal flat, not every such curve was filed as active; inconclusive = small, poorly fitted or top-dose-only effect, or a change in a side signal; also: % of control where 0% means no effect
Target sequence (P55210 24-198 limits assumed): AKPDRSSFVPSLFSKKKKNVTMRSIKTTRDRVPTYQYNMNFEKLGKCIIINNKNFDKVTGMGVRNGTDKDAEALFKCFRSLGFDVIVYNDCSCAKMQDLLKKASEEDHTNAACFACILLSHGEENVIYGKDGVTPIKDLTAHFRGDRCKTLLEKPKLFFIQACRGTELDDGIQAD
Target sequence (P55210 207-303 limits assumed): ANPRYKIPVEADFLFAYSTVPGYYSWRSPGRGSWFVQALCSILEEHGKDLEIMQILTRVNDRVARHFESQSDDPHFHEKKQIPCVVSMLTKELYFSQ
CRE Fsk mod: alters forskolin-stimulated CRE reporter signaling in CHO cells. Potency, µM (doses to about 38.2 µM), without a hit: at the highest dose activity change, negative = inhibition, usual class: activators. CHO CRE-bla reporter (cAMP response element driving beta-lactamase), forskolin EC10, beta-lactamase ratio. 2.5% of 71,000 active; active = well fitted activation curve with a large enough effect in the signal ratio, with a control signal flat, not every such curve was filed as active; inconclusive = small, poorly fitted or top-dose-only effect, or effect the other way, or a change in a side signal; the % refers to the signal ratio; also: % of control where 0% means no effect
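Forskolin analogue NKH 477 at EC10 stimulated CRE-driven beta-lactamase in CHO cells alongside compound dilution series. Beta-lactamase was measured with CCF4, excitation 405 nm, emission ratio 460/530 nm.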
TSHR ag: TSH receptor (human) agonism; P16473; HEK293-CNG-TSHR cells (CNG channel as cAMP sensor), membrane potential dye, cAMP; Potency, µM (doses to about 57.1 µM), for the others: at the highest dose activation, hits mostly activators; 0.48% of 73,000 active; active = well fitted activation curve with a large enough effect in the main read-out, with a control signal flat, not every such curve was filed as active; inconclusive = small, poorly fitted or top-dose-only effect, or a change in a side signal; inactive = no such curve, though single readings can be large or run the other way; % of control where 0% means no effect;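 also: the control signal comes from parental cells without the receptor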
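HEK 293 cells stably expressing TSHR and a modified CNG channel, with CNG-only parental cells as counterscreen, were preloaded 60 min at room temperature with membrane potential dye containing 100 uM RO 20-1724. Compound exposure was 30 min, and depolarization was read as fluorescence at 590 nm.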
Caspase-1 inhib: allosteric or competitive inhibitors of human caspase-1; P29466; Caspase-1 enzyme, Ac-WEHD-AFC fluorogenic rate; Potency, µM (titrated, usually from 57.5 µM), for the others: at the top dose activity change, negative = inhibition, usual class: inhibitors; 0.03% of 75,000 active;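 also: plate controls were vehicle for no effect and no substrate for full effect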
Target sequence (P29466 120-297 limits assumed): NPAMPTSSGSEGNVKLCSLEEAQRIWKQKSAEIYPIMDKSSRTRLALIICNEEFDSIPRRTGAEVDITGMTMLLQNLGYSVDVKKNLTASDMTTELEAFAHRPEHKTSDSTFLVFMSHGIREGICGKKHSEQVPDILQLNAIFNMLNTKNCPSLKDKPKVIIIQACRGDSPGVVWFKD
Target sequence (P29466 317-404 limits assumed): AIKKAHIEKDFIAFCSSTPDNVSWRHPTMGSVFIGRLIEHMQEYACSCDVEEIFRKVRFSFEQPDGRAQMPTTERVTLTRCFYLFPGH
USP2a inhib: blocks human ubiquitin-specific protease USP2a. O75604. USP2a enzymatic assay, qHTS inhibition. Potency, µM (doses to about 38.3 µM), for the others: top-dose activity change, negative = inhibition, most hits filed as inhibitors. 0.1% of 60,000 active. AID 927; also: nearly all actives have a fitted effect of over 60% in size
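Coupled readout: USP2-cleaved Ub-PLA2 (20nM final) turns over NBD C6-HPC (20uM final), Ex 460nm/Em 535nm after 2.5 h, time-zero read flagging artifacts. Enzyme (20nM final, pH 8.0 Tris) given 30 min RT with compound first; NEM defines full inhibition.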
Active calls of the source: *; ? = inconclusive; nt = no result shown; [ ] = another dose, or the depositor's remark. The list is not random: actives were taken first. Their share in the collection is about 5%. Unless noted, calls follow the shape of the dose curve; as a rule, active = well fitted curve in the direction sought with a large enough effect; inconclusive = small, poorly fitted or top-dose-only effect, or another doubt; inactive = no such curve, though single readings can be large; an effect the other way counts as inactive or inconclusive. Potency is read from the fitted curve at half-maximal effect.

SMILES | HEK293 cAMP ctrl | Caspase-7 inhib | CRE Fsk mod | TSHR ag | Caspase-1 inhib | USP2a inhib
O=C(CSc1nc2c(c(C(F)(F)F)n1)CCc1ccccc1-2)NCc1ccco1 | 25.1µM* | -2.5% | 14.4% | ? | -3.0% | 37.7%
CCc1nc(SCC(=O)NCc2ccco2)c2c3c(sc2n1)CCCC3 | 5.01µM* | -3.0% | ? | ? | 1.3% | -2.7%
CCN1CCCC1CNC(=O)c1cc2c(C)nc3ccccc3c2o1 (stereo unspecified) | 9.1% | -0.6% | 1.3% | -0.9% | -0.5% | 12.6%
CN1CCc2c(sc3c2C(=O)NC(c2cccs2)N3)C1 (stereo unspecified) | 0.6% | ? | 12.6µM* | -1.4% | nt | 18.8%
COc1cc(NC(=O)c2cc3c(C)nc4ccccc4c3o2)cc(OC)c1OC | -6.0% | -1.8% | 1.58µM* | -3.8% | -3.7% | nt
CN(C)c1ncc2nc(CCc3ccccc3)c(=O)n(C3CC3)c2n1 | ? | ? | 3.16µM* | ? | ? | 66.2%
OC[C@@H]1O[C@@H](n2cnc3c(NCCc4ccccc4)ncnc32)[C@@H](O)[C@H]1O | ? | nt | -3.8% | ? | nt | nt
CCOc1ccccc1OCc1nn2c(COc3ccccc3)nnc2s1 | 15.8µM* | -2.8% | ? | ? | -3.8% | 11.9%
Cc1cc(C)c2c(N)c(C(=O)N3CCN(c4ncccn4)CC3)sc2n1 | 3.5% | -14.6% | 12.6µM* | 1.4% | -13.3% | 4.4%
Cc1nc2sccn2c1-c1nc(C2CC2)c(C(=O)c2ccc3c(c2)NC(=O)CO3)s1 | -2.3% | -14.0% | 2.51µM* | 3.2% | -14.0% | 7.1%
CCN1CCCC1CNC(=O)c1ccc(Cc2nc3ccccc3[nH]2)cc1 (stereo unspecified) | -6.4% | -0.1% | nt | -2.0% | -2.5% | nt
CCCn1c(=N)n(CC(O)COc2cccc(C)c2)c2ccccc21 (stereo unspecified) | 15.8µM* | 0.2% | -8.1% | ? | 0.2% | 5.5%
Cc1cc(C(=O)OCC(=O)NCc2ccco2)c(C)n1-c1ccc(F)cc1 | 15.8µM* | 5.4% | ? | ? | -0.6% | 16.3%
COc1cccc2c1[C@@H]1CN(CCCCn3c(=O)[nH]c4c(sc5ncc(-c6ccccc6)nc54)c3=O)C[C@H]1CO2 | -77.4% | -3.5% | -8.6% | ? | -5.0% | 21.5%
O=c1[nH]c(SCc2cc(=O)n3ccccc3n2)nc2c1CCC2 | -3.5% | -0.1% | ? | 4.5%[11.4 µM] | 2.1% | -2.7%
CC(C)CCNC(=O)C(c1ccco1)N(Cc1cccs1)C(=O)Cn1nnc2ccccc21 (stereo unspecified) | 6.31µM* | 1.1% | -13.6% | ? | -5.0% | nt
CCCCn1c(=N)n(CC(O)COc2ccc(C)cc2)c2ccccc21 (stereo unspecified) | 15.8µM* | 2.2% | -12.0% | ? | 1.2% | 11.5%
COc1ccc(CNC(=O)C(c2ccco2)N(Cc2cccs2)C(=O)Cc2cccs2)cc1 (stereo unspecified) | 20µM* | -3.1% | -1.8% | ? | -3.7% | 1.4%
CCCCCNCCCCC | ? | 0.1% | -1.6% | ? | -2.8% | nt
CC1N=C2c3ccccc3N=C(SCc3cc(=O)n4ccccc4n3)N2C1=O (stereo unspecified) | 1.8% | 0.8% | 12.6µM* | -2.1% | -1.3% | 0.6%
c1ccc(CCc2nc(-c3cccnc3)no2)cc1 | -8.1% | 0.7% | 10.8% | -10.9% | 1.3% | 8.6%
CCOc1ccc(-c2nn3c(-c4ccccc4)nnc3s2)cc1 | ? | -2.4% | 5.2% | ? | -1.9% | -16.3%
CC1CCCN(C(=O)c2cc3c(-c4ccc(Cl)cc4)nn(C)c3s2)C1 (stereo unspecified) | 10.4% | -8.8% | 3.16µM* | ? | -3.7% | nt
CCN(CC)[C@@H](C)C(=O)N1c2ccccc2Sc2ccccc21 | 28.1% | nt | -5.6% | nt | nt | nt
Fc1cccc(Cl)c1/C=N\N=C1c2ccccc2-c2ccccc21 | 9.8%[11.4 µM] | 1.6%[11.5 µM] | -10.6%[7.6 µM] | 4.9%[11.4 µM] | -3.0%[11.5 µM] | nt
SMILES | HEK293 cAMP ctrl | Caspase-7 inhib | CRE Fsk mod | TSHR ag | Caspase-1 inhib | USP2a inhib
Cc1nonc1NC(=O)CSc1nnc(-c2ccoc2C)n1CC(C)C | 12.6% | 0.5% | -1.9% | 25.5% | 0.3% | 10.0%
Nc1ccc(N(S(=O)(=O)c2ccccc2)S(=O)(=O)c2ccccc2)c(Cl)c1 | -3.6%[11.4 µM] | -4.4%[11.5 µM] | 10.0%[7.6 µM] | -2.1%[11.4 µM] | 1.6%[11.5 µM] | nt
O=C(NCc1ccccc1)NC1(C(=O)Nc2ccc3c(c2)OCCO3)CCCCC1 | 15.5% | -1.7% | -1.5% | 2µM* | -5.9% | 3.7%
CCCCSc1nc2c(c(=O)[nH]c(=O)n2C)n1CCc1ccccc1 | ? | 0.8% | 10µM* | ? | -4.2% | nt
CCOc1ccc(-n2c(SCC(=O)Nc3cc(C)on3)nc3c([nH]c4ccccc43)c2=O)cc1 | 3.3% | -1.9% | 1.26µM* | 10.8% | -6.0% | nt
CN(C)c1ncc2nc(-c3ccc(F)cc3)c(=O)n(-c3ccccc3)c2n1 | ? | ? | 2.51µM* | ? | nt | 87.6%
CC(C)/C(=N/[N+](C)(C)C)c1ccccc1 | -3.8%[11.4 µM] | -0.1%[11.5 µM] | 8.4%[7.6 µM] | -3.1%[11.4 µM] | 0.8%[11.5 µM] | nt
CCC(=O)NCCn1c(C)cc2ccccc21 | ? | -1.7% | 10µM* | ? | -3.6% | nt
C[C@]1(C(=O)NCc2cc(F)cc(C(F)(F)F)c2)C=C[C@@H](Cc2ccccc2)N1C(=O)c1ccccc1 | 15.8µM* | -5.4% | -16.6% | ? | -2.1% | nt
Cc1cc(C(=O)CSc2nnc(C3COc4ccccc4O3)n2C)c(C)n1-c1ccc(F)cc1 (stereo unspecified) | 10µM* | -1.7% | 3.2% | ? | -1.5% | 41.5%
CC(=O)Nc1ccc(C(=O)Nc2ccc(S(=O)(=O)NCC3CCCO3)cc2)cc1 (stereo unspecified) | 6.7% | -0.5% | 3.1% | -5.9% | -1.7% | 0.5%
NCCC[C@@H](CC(=O)N[C@@H]1CCNC[C@H]1C(=O)N[C@H](CC(=O)N[C@@H](CCC(=O)O)CC(=O)O)Cc1c[nH]c2ccccc12)NC(=O)C[C@H](Cc1ccccc1)NC(=O)[C@@H]1CNCC[C@H]1N | 10.0% | nt | -19.0% | 3.0% | nt | nt
CCCC(c1nnnn1C1CCCC1)N1CCN(c2ccccc2F)CC1 (stereo unspecified) | 5.01µM* | -3.2% | -5.2% | ? | -2.7% | nt
Cc1onc(-c2ccccc2)c1C(=O)N1CCCN(C(=O)c2c(-c3ccccc3)noc2C)CC1 | 17.1% | -0.1% | 1.5% | 21.8% | 1.2% | 13.3%
COc1ccc(-c2nc3cnc(N4CCOCC4)nc3n(C[C@H]3CCCO3)c2=O)cc1 | 11.9%[2.29 µM] | ? | ? | 3.2% | nt | 24.0%
CC(=O)c1c(C)[nH]c(C(=O)CSc2nc3ccccc3c(=O)n2CCCN2CCOCC2)c1C | 13.9% | -0.8% | ? | 14.5% | 0.6% | 20.0%
O=C(NCCN1CCOCC1)c1ccc(Cc2nc3ccccc3[nH]2)cc1 | -8.0% | 0.4% | nt | 0.3% | -2.6% | nt
CN(C)CCN(C)C(=O)c1ccc(-n2c(=O)c(=O)[nH]c3ccccc32)cc1 | -5.7% | 0.5% | nt | 4.2% | -2.7% | nt
O=C(NCc1ccco1)C(c1cccs1)N(C(=O)Cc1cccs1)c1ccccc1 (stereo unspecified) | 12.6µM* | -0.3% | -22.5% | ? | -3.5% | nt
